CYP2C9 act = human CYP2C9 activators, primary screen, biochemical, luminescence; Cytochrome P450 2C9 (Homo sapiens), P11712; recombinant CYP2C9, luciferin-H conversion; stronger effect = higher value; factor 1 = untreated enzyme, 0 = blocked; activation factor at 5 µM; 1.4% of 96,000 active;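 active means activation factor of 2 or more for CYP2C9 at a 5 µM dose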;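 further: 0 = sulfaphenazole-blocked wells and 1 = vehicle-only wells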
Measles CPE = compounds protecting cells from measles virus cytopathic effect, primary screen, measles RdRp inhibitor project, single point, MLSMR library, absorbance | protection (pct of control), % at 4 µM | Measles virus-infected cells, CPE protection | 1.5% of 140,000 active; in the data active means protection mostly above about 24%, no sharp cut-off; inactive means mostly below about 26%
CYP2C9 inhib = blockers of cytochrome P450 2C9 activity – biochemical, luminescence, ADME assay, primary screen; AID 777, 2007; 20% of 96,000 active; CYP2C9 Supersomes, luciferin-H conversion; inhibition, % at 5 µM;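 active means blocking of liver enzyme CYP2C9 beyond about 50% at 5 µM, limit read from the data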
CYP2C19 act = human CYP2C19 activators, primary screen, biochemical, luminescence | recombinant CYP2C19, luciferin-H EGE luminescence; stronger effect = higher value; 0 = fully inhibited enzyme, 1 = untreated enzyme | Cytochrome P450 2C19 (Homo sapiens), P33261 | activation factor at 5 µM | 96,000 tested, under 10 active;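 active means activation factor of at least 2 at 5 µM in the primary screen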;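 further: 0 = wells with 2.5 mM tranylcypromine and 1 = vehicle-only wells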
Target sequence (P33261 whole entry, looked up): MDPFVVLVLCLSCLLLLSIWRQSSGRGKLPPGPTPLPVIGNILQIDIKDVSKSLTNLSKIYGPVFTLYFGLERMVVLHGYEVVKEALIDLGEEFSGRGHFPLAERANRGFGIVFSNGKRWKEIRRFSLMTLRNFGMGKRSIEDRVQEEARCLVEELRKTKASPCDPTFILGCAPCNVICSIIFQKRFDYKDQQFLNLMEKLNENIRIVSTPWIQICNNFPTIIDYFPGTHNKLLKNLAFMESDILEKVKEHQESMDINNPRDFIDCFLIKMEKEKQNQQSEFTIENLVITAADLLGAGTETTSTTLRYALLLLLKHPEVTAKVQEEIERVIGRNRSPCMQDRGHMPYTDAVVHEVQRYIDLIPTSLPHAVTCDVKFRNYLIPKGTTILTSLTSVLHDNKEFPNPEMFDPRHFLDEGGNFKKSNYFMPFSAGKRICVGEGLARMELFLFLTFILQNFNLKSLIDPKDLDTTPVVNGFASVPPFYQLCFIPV
CYP2C19 inh = blockers of cytochrome P450 2C19 activity – biochemical, luminescence, ADME assay, primary screen. P33261. CYP2C19 Supersomes, luciferin-H EGE luminescence, 30 min. inhibition, % at 5 µM. 21% of 96,000 active;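 active means CYP2C19 inhibition above a set limit at 5 µM in the primary screen, cut at about 50% in these data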;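 further: plate controls were negative control wells for no effect and 2.5 mM tranylcypromine positive control for full effect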
The depositor's hits bear a star; · = not tested or not shown. This is a sample that favours compounds with a hit; in the whole collection about 22% have one here.

SMILES	CYP2C9 act	Measles CPE	CYP2C9 inhib	CYP2C19 act	CYP2C19 inh
CC(=O)N1CCc2cc(S(=O)(=O)NC(C(=O)Nc3nc(C)cs3)C(C)C)ccc21 (centres undefined)	1	12	2	1	2
Cc1ccc(NC(=O)CSc2nccn2Cc2ccccc2)cc1C	2*	11	-96	0.7	34
CCOC(=O)CC1C(=O)NC2CCCCC2N1C(=O)Nc1ccc(Cl)cc1 (centres undefined)	0.7	15	31	0.7	31
CCCC(c1nnnn1CCOC)N1CCN(C(=O)c2ccco2)CC1 (centres undefined)	0.6	2	44	0.5	50*
CSc1nnc(-c2cnccn2)n1CCCN1CCCC1=O	1	3	4	1	0
Cn1c(SCc2nc(-c3ccccc3)no2)nnc1-c1cccs1	·	12	·	·	·
Cc1cc2oc(=O)cc(CN3CCCc4ccccc43)c2cc1C	0	7	96*	0	96*
CCC1=NN=C(c2ccc(F)cc2)C(c2c[nH]c3ccccc23)N1O (centres undefined)	·	7	·	·	·
COC(=O)NCCOc1nc(N(C)C)nc(N(C)C)n1	1	6	-2	1	0
COc1ccc(Oc2ccccc2/C=N/O)cc1	1.2	13	-18	0.3	70*
COc1cccc(CNCc2ccccn2)c1OC	0.8	8	20	0.3	74*
Cc1cc(C(=O)CSc2nc3ccccc3[nH]2)c(C)n1CC1CCCO1 (centres undefined)	0.4	39*	56*	0.5	54*
COC(=O)CCC(=O)NC(=S)Nc1cc(Cl)ccc1Cl	0.5	4	53*	0.5	54*
CCN(CC(=O)NCc1ccc(F)cc1)Cc1nc2cc(Cl)ccc2c(=O)[nH]1	0.4	11	60*	0.6	41
C=C(C)COc1ccc(-c2[nH]ncc2-c2ccc(Br)cc2)c(O)c1	·	8	·	·	·
CCSc1nnc(NC(=O)c2c(-c3ccccc3Cl)noc2C)s1	0.1	3	95*	0	100*
Cc1cccc(C(=O)NC(=S)N2CCc3ccccc3C2)c1	·	17	·	·	·
Cn1c(SCC(=O)N/N=C/c2cccs2)nc2ccccc21	2*	7	-101	0.6	43
C=CCN(C)CCCNC(=O)/C=N/O	·	26	·	·	·
O=C(CCC1COc2ccccc2O1)NCC1COc2ccccc2O1 (centres undefined)	·	8	·	·	·
CCOC(=O)c1cc2c(c(CSc3nc4ccccc4c(=O)n3Cc3ccco3)c1)OCOC2	0.3	3	67*	0.9	6
COc1ccc(NC(=O)CSc2nc3c(c(=O)n2-c2ccc(F)cc2)SCC3)c(OC)c1	0.2	6	80*	0.3	73*
CC(=O)Nc1ccc(S(=O)(=O)N2CCSC2c2ccc(C)cc2)cc1 (centres undefined)	0.4	7	55*	0.8	20
Cc1ccc(C)c(N=C2CCCN2Cc2ccccc2)c1C#N	·	7	·	·	·
CC(/C=N/NC(=O)c1cc(-c2ccc(Cl)cc2)nc2ccccc12)=C\c1ccco1	0.1	9	89*	1	5
SMILES	CYP2C9 act	Measles CPE	CYP2C9 inhib	CYP2C19 act	CYP2C19 inh
CCCS(=O)(=O)N1CCCC(c2nc(-c3ccc(OC)cc3)no2)C1 (centres undefined)	0.2	3	82*	0.7	34
CCOc1ccccc1NC(=O)CC1NCCNC1=O (centres undefined)	1.1	26	-14	0.8	15
Cc1cccc(C)c1-n1nnnc1S(=O)(=O)Cc1ccccc1Cl	0.2	26	83*	0.6	42
Cn1c(=O)c2c(nc(SCC(=O)N3CCCCCC3)n2C)n(C)c1=O	·	16	·	·	·
CCOC(=O)C(NCc1ccco1)(NC(=O)c1ccccc1)C(F)(F)F (centres undefined)	0.6	3	44	0.2	76*
C=CCn1c(SC(C)C(=O)NCCC2=CCCCC2)nc2ccccc2c1=O (centres undefined)	0.4	18	56*	0.5	47
COc1ccc(N=c2sc3ccccc3n2C)cc1	0.7	16	29	0.5	51*
O=C(C1CC(c2ccc(F)cc2)=NO1)N1CCCc2ccccc21 (centres undefined)	2.4*	2	-138	0.5	52*
CCCN1C(=O)c2cc(C(=O)NCCc3cccc(C)c3)ccc2C1O (centres undefined)	0.7	17	34	0.7	27
CCOc1cc(Br)ccc1S(=O)(=O)N1CC(C)OC(C)C1 (centres undefined)	0.9	20	12	0.9	11
CCOc1ccc2c3c(c(=O)oc2c1OCC)CCCC3	1.9	9	-90	0.5	45
CCc1ccc(C(=O)N2CCC(c3nc4ccccc4s3)CC2)cc1	0.2	6	76*	0.6	39
O=C(CSc1ncn[nH]1)c1ccc2c(c1)OCO2	1.2	27	-18	0.9	8
CCN(CC)S(=O)(=O)c1ccc(N=Nc2c(C)[nH]n(C(N)=S)c2=O)cc1	·	23	·	·	·
O=C(Nc1ccn(Cc2ccccc2)n1)c1cccc(Cn2cc([N+](=O)[O-])cn2)c1	·	9	·	·	·
COc1ccc(Br)cc1CNC(C)c1ccccc1 (centres undefined)	·	17	·	·	·
O=C(C1CCCCC1)N1CCC(c2nc3c(nnn3Cc3c(F)cccc3Cl)c(=O)[nH]2)CC1	·	6	·	·	·
O=S(=O)(Nc1nc2ccccc2nc1NCCO)c1cccc(Cl)c1	0	10	99*	0.8	16
CCCC(CCC)C(=O)Nc1cccc(C(=O)O)c1	1.1	12	-9	1.1	-6
c1ccc(N2CCN(c3nc(-c4ccccn4)nc4ccccc34)CC2)cc1	0.4	17	59*	0.7	32
CC(C)n1c(CCC(=O)O)ccc1-c1ccccc1	0.9	10	11	0.9	14
Cc1cc(C)c2nc(/N=C(\N)NC(=O)Nc3ccccc3)nc(C)c2c1	·	20	·	·	·
CC(C)(C)c1cc(NCCCn2ccnc2)n2ncc(-c3ccc(Cl)cc3)c2n1	0.3	3	66*	0.9	8
O=C(Cn1cc([N+](=O)[O-])cn1)N1N=C(C(F)F)CC1(O)C(F)F (centres undefined)	·	14	·	·	·
C=CCn1c(SCC(=O)C(C)(C)C)nnc1-c1ccccn1	·	10	·	·	·
Cc1cccc(NC(=O)CSc2nnc(CSc3nc(C)cc(C)n3)o2)c1	0.6	9	44	0.1	89*
COC(=O)Cc1ccc(NC(=S)N2CCN(c3ccc(OC)cc3)CC2)cc1	·	34*	·	·	·

Screening results (PubChem)
